Experimental findings from PubChem BioAssay AID602440 (Sanford-Burnham Center for Chemical Genomics, 2012) are described below.

About 2,300 (0.64%) of roughly 360,000 compounds were called active. Cut-off read from the data, not from the text of the source: active = inhibition mostly above about 40% (no sharp cut-off); inactive = mostly below about 27%. Only a selection was taken, and actives are over-represented in it overall.

The target of the experiment is Sentrin-specific protease 8 (Homo sapiens) (UniProt Q96LD8). The experiment can be described thus: blockers of SENP8 deneddylase activity – biochemical, fluorescence, Nedd8 protein substrate, uHTS, primary screen (AID 602440). The settings on record: recombinant SENP8, Nedd8 substrate fluorescence; at 20 µM; stronger effect = higher value.
Sequence of Sentrin-specific protease 8 (Homo sapiens) (Q96LD8 whole entry, looked up): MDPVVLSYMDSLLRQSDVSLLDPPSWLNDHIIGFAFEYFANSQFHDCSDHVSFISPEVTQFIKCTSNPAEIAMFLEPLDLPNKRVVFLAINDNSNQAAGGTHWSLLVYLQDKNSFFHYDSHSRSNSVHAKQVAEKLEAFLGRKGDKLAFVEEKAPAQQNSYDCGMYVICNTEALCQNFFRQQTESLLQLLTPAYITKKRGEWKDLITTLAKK
Turning to `CCCCOc1ccc(C(=O)NCC(=O)OCC(=O)N2CCN(S(=O)(=O)c3ccc(C)cc3C)CC2)cc1`, the inhibition is 7.7% (inactive). Turning to `Cc1ccc(C(=O)N/C(=C/c2ccc(-c3cccc([N+](=O)[O-])c3)o2)C(=O)NCCCN(C)C)cc1`, the inhibition is 51.7% (active). The figure for `CONC(=O)c1cc(OCC(F)(F)F)ccc1OCC(F)(F)F` is 21.1% (inactive); for `Cc1c(CC(=O)N2CCN(C(=O)C3COc4ccccc4O3)CC2)c(=O)oc2c(O)c(O)ccc12` (configuration not stated) it is -291% (inactive). The figure for `COc1cccc(N(Cc2nnc3n2CCCCC3)C(=O)Nc2ccccc2F)c1` is 9.7% (inactive). The result for `Cn1c2c(c(=O)n(C)c1=O)C(c1ccc(O)cc1)Nc1ccccc1O2` (configuration not stated) reads 23% (inactive); that for `CC1(C)C2CCC1(C)C(OC(=O)c1ccc(O)cc1)C2` (configuration not stated), 40.5% (active).

Take `CCCCn1c(N)c(N(CC(C)C)C(=O)c2ccc(-n3c(C)ccc3C)cc2)c(=O)[nH]c1=O`: the inhibition is 1.8% (inactive). As to `CNC(=O)C[C@H]1C(=O)N(Cc2ccccc2)C[C@@H]1CSC`, the inhibition was -6.3% (inactive). For the compound `O=C(NCCOc1ccccc1)c1ccccc1F`, the inhibition was 5.5% (inactive). The result for `CCN1CCC(O)(/C=C/c2ccc(C)cc2)C(C(=O)/C=C/c2ccc(C)cc2)C1` (configuration not stated) reads 16.7% (inactive). The figure for `CN(C(=O)CN1C(=O)/C(=C/c2ccc(Cl)cc2)SC1=S)C1CCS(=O)(=O)C1` (configuration not stated) is 23.9% (inactive); for `CC1CC2=C(CC1/C=N/NC(N)=S)C(C)(C)CCC2` (configuration not stated) it is 12.2% (inactive); for `O=C1Nc2ccc([N+](=O)[O-])cc2C1=Nc1cccc(CO)c1` it is 65.6% (active). The figure for `CCCC1CCC(=NNC(=S)NCCc2ccccc2)CC1` (configuration not stated) is 45.2% (active). As to `CCN(CC)CCOC(=O)c1ccc(NC(=O)CNC(=O)c2ccccc2)cc1`, the inhibition was 7% (inactive).

Take `C=CCn1c(SCC(=O)c2ccc(Br)cc2)nnc1C(C)NC(=O)Cc1ccc(OC)cc1` (configuration not stated): the inhibition was 1.1% (inactive). Consider `COC(=O)C1=C(C)N(C)C(=S)NC1c1cc(OC)ccc1OC` (configuration not stated), for which the inhibition is 10% (inactive).

In the case of `COc1ccc(C(=O)NC(=S)N2CCCCC2c2cccnc2)cc1OC` (configuration not stated), the inhibition is 8.4% (inactive). The figure for `CN1CCN(/N=C2/C(=O)Nc3ccc([N+](=O)[O-])cc32)CC1` is 23.5% (inactive); for `O=C(c1ccccc1)c1ccc(OC(=O)N2CCCC2)cc1` it is 22.4% (inactive); for `CCOC(=O)c1cc(NC(=O)SCC(=O)O)c(C)nc1C` it is -84.4% (inactive).
